From ChEMBL document CHEMBL1961873, “Compounds: GSK PKIS; Assays: Nanosyn kinase panel” (2012) come the findings set out here.

In assay [1] the target is Sphingosine kinase 1 (Homo sapiens) (UniProt Q9NYA1). The conditions noted are these: at 1 µM.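 Further: mean SPHK1 inhibition value reported from the GSK PKIS kinase panel screen.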
For assay [2], the target named is T1, Sphingosine kinase 2 (Homo sapiens) (UniProt Q9NRA0).
T1 sequence (whole entry): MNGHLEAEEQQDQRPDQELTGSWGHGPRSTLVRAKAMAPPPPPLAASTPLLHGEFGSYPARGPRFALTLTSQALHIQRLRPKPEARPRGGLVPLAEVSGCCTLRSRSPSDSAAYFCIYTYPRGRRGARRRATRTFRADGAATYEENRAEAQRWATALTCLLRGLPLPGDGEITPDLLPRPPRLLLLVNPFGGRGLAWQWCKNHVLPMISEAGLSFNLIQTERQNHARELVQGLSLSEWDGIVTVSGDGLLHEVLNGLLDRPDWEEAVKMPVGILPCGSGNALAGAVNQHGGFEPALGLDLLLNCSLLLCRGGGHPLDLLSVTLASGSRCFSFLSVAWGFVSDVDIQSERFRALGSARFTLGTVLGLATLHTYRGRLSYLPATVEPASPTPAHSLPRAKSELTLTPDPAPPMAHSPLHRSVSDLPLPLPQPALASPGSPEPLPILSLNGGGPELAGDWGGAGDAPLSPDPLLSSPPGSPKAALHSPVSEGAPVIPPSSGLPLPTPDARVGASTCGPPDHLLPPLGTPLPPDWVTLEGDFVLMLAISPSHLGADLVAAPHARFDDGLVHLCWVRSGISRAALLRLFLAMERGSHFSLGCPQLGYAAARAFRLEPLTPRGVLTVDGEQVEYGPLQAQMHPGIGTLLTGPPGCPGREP
The following applies: at 0.1 µM.

Assay [3] has as its target T1, Sphingosine kinase 2 (Homo sapiens). The conditions noted are these: at 1 µM.
Assay [4] concerns the target Casein kinase II subunit alpha (Homo sapiens) (UniProt P68400). The conditions noted are these: at 0.1 µM.
Assay [5] shares this target. The conditions noted are these: at 1 µM.
Assay [6] has as its target T2, Inhibitor of nuclear factor kappa-B kinase subunit alpha (Homo sapiens) (UniProt O15111).
T2 sequence (whole entry): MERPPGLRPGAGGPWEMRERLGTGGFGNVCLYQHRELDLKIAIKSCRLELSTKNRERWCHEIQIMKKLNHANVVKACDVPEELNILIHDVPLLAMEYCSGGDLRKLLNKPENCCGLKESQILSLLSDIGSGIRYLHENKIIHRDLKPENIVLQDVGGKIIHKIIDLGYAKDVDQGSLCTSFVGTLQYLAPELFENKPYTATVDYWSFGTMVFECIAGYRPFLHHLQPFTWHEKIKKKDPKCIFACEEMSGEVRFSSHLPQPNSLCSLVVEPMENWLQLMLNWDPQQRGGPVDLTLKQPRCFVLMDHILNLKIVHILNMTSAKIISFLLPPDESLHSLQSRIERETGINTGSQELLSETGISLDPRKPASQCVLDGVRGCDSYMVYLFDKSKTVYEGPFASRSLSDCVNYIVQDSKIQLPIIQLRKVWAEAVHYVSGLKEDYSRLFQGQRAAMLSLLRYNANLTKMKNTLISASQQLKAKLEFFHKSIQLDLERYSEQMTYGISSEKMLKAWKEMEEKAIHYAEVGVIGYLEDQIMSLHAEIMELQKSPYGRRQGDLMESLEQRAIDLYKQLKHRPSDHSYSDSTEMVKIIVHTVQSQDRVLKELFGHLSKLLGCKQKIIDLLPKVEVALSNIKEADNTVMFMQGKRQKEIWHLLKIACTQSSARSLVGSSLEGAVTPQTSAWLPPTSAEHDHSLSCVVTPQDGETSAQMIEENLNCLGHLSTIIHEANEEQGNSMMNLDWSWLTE
The following applies: at 0.1 µM.

For assay [7], the target named is T2, Inhibitor of nuclear factor kappa-B kinase subunit alpha (Homo sapiens). The following applies: at 1 µM.
Assay [8] addresses T3, Inhibitor of nuclear factor kappa-B kinase subunit beta (Homo sapiens) (UniProt O14920).
T3 sequence (whole entry): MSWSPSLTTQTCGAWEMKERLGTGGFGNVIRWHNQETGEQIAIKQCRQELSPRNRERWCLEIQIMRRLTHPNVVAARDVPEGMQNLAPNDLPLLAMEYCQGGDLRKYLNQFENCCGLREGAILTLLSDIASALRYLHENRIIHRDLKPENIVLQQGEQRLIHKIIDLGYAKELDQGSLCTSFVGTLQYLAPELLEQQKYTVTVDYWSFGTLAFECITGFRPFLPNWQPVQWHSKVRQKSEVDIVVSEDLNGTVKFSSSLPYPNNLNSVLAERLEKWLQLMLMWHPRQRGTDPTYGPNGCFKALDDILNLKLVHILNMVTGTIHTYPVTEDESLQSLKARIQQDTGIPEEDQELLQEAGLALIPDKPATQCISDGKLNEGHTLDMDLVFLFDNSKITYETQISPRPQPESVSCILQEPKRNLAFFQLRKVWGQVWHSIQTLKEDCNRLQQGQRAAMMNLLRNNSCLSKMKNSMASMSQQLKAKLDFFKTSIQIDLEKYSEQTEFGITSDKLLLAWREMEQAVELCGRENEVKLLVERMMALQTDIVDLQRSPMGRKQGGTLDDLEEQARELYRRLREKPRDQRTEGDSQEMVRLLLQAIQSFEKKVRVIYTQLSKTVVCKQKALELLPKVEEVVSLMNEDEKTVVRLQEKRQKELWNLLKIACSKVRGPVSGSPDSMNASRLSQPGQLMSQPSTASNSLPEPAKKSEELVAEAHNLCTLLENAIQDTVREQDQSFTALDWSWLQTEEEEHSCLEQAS
The conditions noted are these: at 0.1 µM.

Assay [9] has as its target T3, Inhibitor of nuclear factor kappa-B kinase subunit beta (Homo sapiens). The following applies: at 1 µM.
In assay [10] the target is T4, Inhibitor of nuclear factor kappa-B kinase subunit epsilon (Homo sapiens) (UniProt Q14164).
T4 sequence (whole entry): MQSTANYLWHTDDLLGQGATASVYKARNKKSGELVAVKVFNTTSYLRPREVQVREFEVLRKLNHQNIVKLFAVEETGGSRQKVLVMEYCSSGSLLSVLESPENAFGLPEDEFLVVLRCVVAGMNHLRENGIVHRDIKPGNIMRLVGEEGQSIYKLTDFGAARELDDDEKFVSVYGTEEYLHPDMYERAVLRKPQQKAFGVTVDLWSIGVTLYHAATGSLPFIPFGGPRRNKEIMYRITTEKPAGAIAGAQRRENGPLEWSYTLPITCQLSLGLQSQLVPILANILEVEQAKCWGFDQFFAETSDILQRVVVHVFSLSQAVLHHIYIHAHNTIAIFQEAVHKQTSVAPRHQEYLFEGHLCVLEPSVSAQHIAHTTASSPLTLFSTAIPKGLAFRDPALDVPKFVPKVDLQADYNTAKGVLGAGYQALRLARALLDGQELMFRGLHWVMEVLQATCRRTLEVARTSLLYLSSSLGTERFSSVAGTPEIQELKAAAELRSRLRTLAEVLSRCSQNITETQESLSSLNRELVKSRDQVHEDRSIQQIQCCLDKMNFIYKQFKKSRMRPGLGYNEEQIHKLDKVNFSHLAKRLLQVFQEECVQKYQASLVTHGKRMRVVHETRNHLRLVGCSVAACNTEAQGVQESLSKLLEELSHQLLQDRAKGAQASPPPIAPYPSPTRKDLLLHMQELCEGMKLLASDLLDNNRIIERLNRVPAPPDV
The conditions noted are these: at 0.1 µM.

Assay [11] addresses T4, Inhibitor of nuclear factor kappa-B kinase subunit epsilon (Homo sapiens). The conditions noted are these: at 1 µM.
Assay [12] concerns the target T5, Serine/threonine-protein kinase Nek1 (Homo sapiens) (UniProt Q96PY6).
T5 sequence (whole entry): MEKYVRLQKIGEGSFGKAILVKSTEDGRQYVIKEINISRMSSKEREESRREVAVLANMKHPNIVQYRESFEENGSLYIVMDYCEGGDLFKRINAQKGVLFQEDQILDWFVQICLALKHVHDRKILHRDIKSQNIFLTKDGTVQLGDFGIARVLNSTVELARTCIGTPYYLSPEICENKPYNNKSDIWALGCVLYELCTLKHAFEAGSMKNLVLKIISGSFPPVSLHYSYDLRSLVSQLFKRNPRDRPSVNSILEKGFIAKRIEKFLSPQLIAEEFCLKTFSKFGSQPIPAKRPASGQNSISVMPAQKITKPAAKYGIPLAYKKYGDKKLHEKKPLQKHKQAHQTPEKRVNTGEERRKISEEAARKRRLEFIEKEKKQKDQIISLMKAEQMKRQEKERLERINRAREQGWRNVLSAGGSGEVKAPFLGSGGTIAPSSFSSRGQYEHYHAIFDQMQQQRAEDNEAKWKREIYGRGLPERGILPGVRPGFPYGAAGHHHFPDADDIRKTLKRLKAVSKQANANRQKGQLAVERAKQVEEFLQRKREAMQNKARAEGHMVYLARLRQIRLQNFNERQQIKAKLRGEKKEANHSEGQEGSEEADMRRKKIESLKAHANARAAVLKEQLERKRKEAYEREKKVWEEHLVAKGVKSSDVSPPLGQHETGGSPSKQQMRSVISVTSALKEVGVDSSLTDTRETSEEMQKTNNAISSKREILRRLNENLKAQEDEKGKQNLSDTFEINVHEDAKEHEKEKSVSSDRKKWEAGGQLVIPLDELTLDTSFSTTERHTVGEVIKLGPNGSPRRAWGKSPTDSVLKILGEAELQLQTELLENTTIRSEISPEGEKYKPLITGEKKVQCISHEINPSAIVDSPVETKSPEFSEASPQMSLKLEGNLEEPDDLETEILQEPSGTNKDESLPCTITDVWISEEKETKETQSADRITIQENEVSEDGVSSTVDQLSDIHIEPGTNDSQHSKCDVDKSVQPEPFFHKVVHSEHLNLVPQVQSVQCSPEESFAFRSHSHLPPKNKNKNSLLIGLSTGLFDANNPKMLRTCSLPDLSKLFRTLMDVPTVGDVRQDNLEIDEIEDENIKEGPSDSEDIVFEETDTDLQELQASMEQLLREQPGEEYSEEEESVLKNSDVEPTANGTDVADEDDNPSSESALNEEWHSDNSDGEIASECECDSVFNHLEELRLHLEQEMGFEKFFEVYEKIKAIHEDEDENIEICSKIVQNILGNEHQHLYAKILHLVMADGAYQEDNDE
The conditions noted are these: at 0.1 µM.

In assay [13] the target is T5, Serine/threonine-protein kinase Nek1 (Homo sapiens). The following applies: at 1 µM.
The target in assay [14] is T6, Serine/threonine-protein kinase Nek2 (Homo sapiens) (UniProt P51955).
T6 sequence (whole entry): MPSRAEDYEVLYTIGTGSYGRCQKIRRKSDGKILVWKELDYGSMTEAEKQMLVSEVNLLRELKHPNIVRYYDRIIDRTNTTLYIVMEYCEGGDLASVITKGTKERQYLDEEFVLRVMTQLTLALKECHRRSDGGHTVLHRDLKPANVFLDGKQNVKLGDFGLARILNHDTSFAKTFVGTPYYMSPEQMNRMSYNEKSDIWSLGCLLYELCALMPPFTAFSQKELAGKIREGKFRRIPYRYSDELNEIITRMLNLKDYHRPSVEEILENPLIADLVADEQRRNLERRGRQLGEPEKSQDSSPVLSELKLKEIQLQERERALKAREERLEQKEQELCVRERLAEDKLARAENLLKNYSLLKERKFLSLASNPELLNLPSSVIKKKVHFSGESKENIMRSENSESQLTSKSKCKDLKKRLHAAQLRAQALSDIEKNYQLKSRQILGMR
The following applies: at 0.1 µM.

The target in assay [15] is T6, Serine/threonine-protein kinase Nek2 (Homo sapiens). The following applies: at 1 µM.
The target in assay [16] is Serine/threonine-protein kinase Nek6 (Homo sapiens) (UniProt Q9HC98). The conditions noted are these: at 0.1 µM.
The target is the same in assay [17]. The following applies: at 1 µM.
The target of assay [18] is Serine/threonine-protein kinase Nek7 (Homo sapiens) (UniProt Q8TDX7). The conditions noted are these: at 0.1 µM.
Assay [19] shares this target. The conditions noted are these: at 1 µM.
Assay [20] has as its target T7, Serine/threonine-protein kinase Nek9 (Homo sapiens) (UniProt Q8TD19).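 Further: reported value is the mean percent inhibition of NEK9.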
T7 sequence (whole entry): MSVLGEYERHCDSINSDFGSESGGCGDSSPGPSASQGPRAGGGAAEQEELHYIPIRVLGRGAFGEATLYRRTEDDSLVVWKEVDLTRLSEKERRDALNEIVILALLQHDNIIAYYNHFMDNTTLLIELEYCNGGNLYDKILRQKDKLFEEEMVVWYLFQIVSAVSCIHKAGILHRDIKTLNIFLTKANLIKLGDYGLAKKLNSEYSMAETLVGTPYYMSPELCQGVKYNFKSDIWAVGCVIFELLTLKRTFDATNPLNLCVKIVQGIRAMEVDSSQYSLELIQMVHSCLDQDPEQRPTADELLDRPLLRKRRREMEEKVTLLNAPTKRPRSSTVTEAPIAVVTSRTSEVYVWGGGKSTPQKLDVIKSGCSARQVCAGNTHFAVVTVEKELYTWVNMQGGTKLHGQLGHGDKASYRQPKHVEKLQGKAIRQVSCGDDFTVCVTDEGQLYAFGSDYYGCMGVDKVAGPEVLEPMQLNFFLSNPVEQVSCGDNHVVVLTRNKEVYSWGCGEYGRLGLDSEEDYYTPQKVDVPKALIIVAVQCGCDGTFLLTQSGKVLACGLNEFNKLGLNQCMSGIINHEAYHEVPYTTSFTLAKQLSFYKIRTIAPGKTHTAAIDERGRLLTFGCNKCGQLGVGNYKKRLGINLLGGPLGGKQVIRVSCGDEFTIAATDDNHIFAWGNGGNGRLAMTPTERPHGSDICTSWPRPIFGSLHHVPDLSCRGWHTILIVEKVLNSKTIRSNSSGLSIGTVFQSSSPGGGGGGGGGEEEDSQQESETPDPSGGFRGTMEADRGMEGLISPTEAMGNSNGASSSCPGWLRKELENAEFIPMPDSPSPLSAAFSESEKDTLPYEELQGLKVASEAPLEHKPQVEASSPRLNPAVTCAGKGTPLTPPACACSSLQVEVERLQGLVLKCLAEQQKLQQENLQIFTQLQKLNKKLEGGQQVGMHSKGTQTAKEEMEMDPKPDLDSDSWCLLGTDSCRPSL
The conditions noted are these: at 0.1 µM.

Serine/threonine-protein kinase Nek6 (Homo sapiens), sequence (Q9HC98 whole entry): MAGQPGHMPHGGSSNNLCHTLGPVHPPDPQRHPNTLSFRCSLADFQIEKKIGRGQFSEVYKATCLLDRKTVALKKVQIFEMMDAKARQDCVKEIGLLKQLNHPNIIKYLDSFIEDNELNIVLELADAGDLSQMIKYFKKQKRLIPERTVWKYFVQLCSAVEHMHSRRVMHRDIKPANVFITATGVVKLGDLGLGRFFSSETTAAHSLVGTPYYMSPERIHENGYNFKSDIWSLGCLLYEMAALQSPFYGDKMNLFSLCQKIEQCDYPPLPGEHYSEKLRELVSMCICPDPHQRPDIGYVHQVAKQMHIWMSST
Serine/threonine-protein kinase Nek7 (Homo sapiens), sequence (Q8TDX7 whole entry, looked up): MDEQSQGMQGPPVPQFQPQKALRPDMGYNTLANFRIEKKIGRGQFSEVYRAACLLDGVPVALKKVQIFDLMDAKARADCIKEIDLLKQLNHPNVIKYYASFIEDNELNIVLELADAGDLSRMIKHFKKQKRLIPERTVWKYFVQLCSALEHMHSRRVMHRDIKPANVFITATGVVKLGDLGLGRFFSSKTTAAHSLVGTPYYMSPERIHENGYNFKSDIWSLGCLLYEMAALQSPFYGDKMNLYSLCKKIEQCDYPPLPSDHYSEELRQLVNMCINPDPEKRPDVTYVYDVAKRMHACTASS
Casein kinase II subunit alpha (Homo sapiens), sequence (P68400 whole entry, looked up): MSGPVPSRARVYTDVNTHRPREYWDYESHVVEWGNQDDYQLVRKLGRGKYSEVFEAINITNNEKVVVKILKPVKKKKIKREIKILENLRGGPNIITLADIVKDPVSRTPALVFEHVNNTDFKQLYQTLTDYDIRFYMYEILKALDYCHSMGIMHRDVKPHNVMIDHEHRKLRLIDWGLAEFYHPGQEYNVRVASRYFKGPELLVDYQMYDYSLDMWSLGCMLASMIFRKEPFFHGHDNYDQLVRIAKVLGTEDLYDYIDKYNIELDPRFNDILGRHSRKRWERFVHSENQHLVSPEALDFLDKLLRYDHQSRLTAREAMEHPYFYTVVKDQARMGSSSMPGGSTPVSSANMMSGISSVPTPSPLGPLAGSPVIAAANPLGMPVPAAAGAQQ
Sphingosine kinase 1 (Homo sapiens), sequence (Q9NYA1 whole entry): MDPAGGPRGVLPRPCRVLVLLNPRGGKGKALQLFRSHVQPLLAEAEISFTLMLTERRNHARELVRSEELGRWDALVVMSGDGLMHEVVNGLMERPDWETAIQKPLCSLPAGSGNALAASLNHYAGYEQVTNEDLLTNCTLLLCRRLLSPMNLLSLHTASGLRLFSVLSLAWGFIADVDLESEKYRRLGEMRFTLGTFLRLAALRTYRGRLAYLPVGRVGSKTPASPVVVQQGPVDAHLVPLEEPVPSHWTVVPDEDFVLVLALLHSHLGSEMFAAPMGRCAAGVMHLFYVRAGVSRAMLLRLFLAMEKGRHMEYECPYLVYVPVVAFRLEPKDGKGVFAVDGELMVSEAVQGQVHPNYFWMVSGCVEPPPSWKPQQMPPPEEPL

The inhibition is the relative decrease from the control value, in per cent. For `NS(=O)(=O)c1ccc(-c2ccc3c(NC(=O)C4CC4)n[nH]c3c2)cc1`, the inhibition in assay [1] was -1.21%; in assay [2] it was 0.08%; in assay [3] it was -0.22%; in assay [4], 1.12%; in assay [5], 1.51%; in [6], 2.81%. The inhibition was 3% in [7]; 3.94% in assay [8]; 3.28% in [9]; -0.78% in [10]; 3.02% in assay [11]; 1.11% in assay [12]. The inhibition amounted to 1.6% in assay [13]; 3.54% in assay [14]; 2.84% in [15]; 1.03% in assay [16]; 0.35% in [17]; 2.6% in [18]. In addition, the inhibition in assay [19] was found to be 1.74%; in assay [20], 5.05%.
